Only some compounds are listed: those with a hit (about 12% of all), similar ones and a draw of the others.
JMJD2A Tudor inh: blocks the human JMJD2A Tudor domain | AlphaScreen JMJD2A-Tudor / H3K4me3 peptide binding | Potency, µM (series often up to 114 µM), most hits filed as inhibitors | 390,000 compounds, 4.4% hits | AID 504339; note: nearly all actives have a fitted effect of over 50% in size
HP1b chromo inh: inhibitors of HP1-beta chromodomain binding to methylated histone tails. P83916. AlphaScreen HP1-beta / biotin-H3K9me3 peptide binding. Potency, µM (series often up to 114 µM), actives largely listed as inhibitors. 390,000 compounds, 0.56% hits. AID 540317; note: nearly all actives have a fitted effect of over 70% in size
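Compound inhibition of the preformed complex between 50 nM HP1-beta and 50 nM biotinylated H3K9me3 peptide was read by AlphaScreen. Buffer was PBS pH 7.4 with 0.01% Tween-20. Incubations ran 30 min at room temperature, with 10 ug/mL donor/acceptor beads.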
G9a inh: blocks human histone lysine methyltransferase G9a | G9a H3K9 monomethylation, AlphaScreen, 2 h | Potency, µM (titrated, usually from 102 µM), hits mostly inhibitors | 350,000 compounds, 8.8% hits; note: nearly all actives have a fitted effect of over 75% in size
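Readings reflect AlphaScreen signal from monomethyl-H3K9 antibody detection. HMT at 20 nM; substrate b-H3K9 500 nM; cofactor SAM 20 uM; 2 h RT reaction; compounds tested as titrations in qHTS with 15 min preincubation.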
BAZ2B block: BAZ2B (human) inhibition. 360,000 compounds, 4.4% hits. Potency, µM (titrated, usually from 114 µM), most hits filed as inhibitors. AlphaScreen BAZ2B-H3K14Ac peptide displacement. AID 504333. Q9UIF8; note: nearly all actives have a fitted effect of over 60% in size
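Multi-concentration screen (max 110 uM) measuring displacement of acetylated histone H3 peptide from BAZ2B by AlphaScreen, using 50 nM protein, 50 nM peptide and 10 ug/mL streptavidin donor plus Ni-chelate acceptor beads.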
PI5P4K alpha inh: inhibitors of human PI5P4K alpha; P48426; PI5P4Kalpha enzyme, ADP-Glo luminescence, 60 min; stronger effect = lower value; max response, %; 330,000 compounds, 1.2% hits; AID 652105; active = max response of -50% or lower; inconclusive = between -30% and -50%; inactive = -30% or higher; note: value at the top dose of about 77 µM
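Compounds were pin-transferred onto PI5P4Kalpha and substrate in HEPES pH 7.4 buffer with EGTA, CHAPS and 5% DMSO. ATP (5 microM final) started the reaction, which ran 60 minutes at room temperature before ADP-Glo detection.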
PLK1 PBD block: inhibitors of human PLK1 polo-box domain binding | Plk1 PBD binding of FITC phosphopeptide, fluorescence polarization | Potency, µM, hits mostly inhibitors | P53350 | 360,000 compounds, 2.8% hits; note: series mostly up to about 57 µM; nearly all actives have a fitted effect of over 65% in size
Numbers stand for hits; . = inactive; ? = inconclusive; / = not tested or not shown; ! = not active in a repeat; [ ] = remark or other dose. Unless noted, calls come from the whole dose curve; as a rule, active = well fitted curve in the direction sought with a large enough effect; inconclusive = small, poorly fitted or top-dose-only effect, or another doubt; inactive = no such curve, though single readings can be large; an effect the other way counts as inactive or inconclusive.

SMILES	JMJD2A Tudor inh	HP1b chromo inh	G9a inh	BAZ2B block	PI5P4K alpha inh	PLK1 PBD block
Cc1cccc(CN2CCN(C(c3ccccc3)c3ccc(Cl)cc3)CC2)c1 (centres undefined)	79.4µM	.	?	50.1µM	?	?
Cc1cc(=O)oc2cc(NC(=O)c3cc([N+](=O)[O-])ccc3N3CCOCC3)ccc12	.	.	39.8µM	.	.	.
c1ccc(CNc2ccc3c(c2)ncn3C2CCCCC2)nc1	25.1µM	.	7.94µM	20µM	/	?
Cc1ccc(-c2nn3c(C)nnc3c3ccccc23)cc1S(=O)(=O)NCC(C)O (centres undefined)	.	.	.	.	/	/
COC1=C/C(=C/c2c(N)n3nc(CC(=O)N4CCCCC4)sc3nc2=O)C=CC1=O	.	.	?	.	-64	.
COc1ccc(/C=N/NC(=O)c2ccc(O)cc2O)cc1CSc1ccccn1	?	?	50.1µM	56.2µM	-71.0	.
COCCCN1C(=O)/C(=C\c2cccs2)C(C(=O)OC)=C1C	.	.	?	?	.	.
O=C(CNC(=O)c1cccc(F)c1)OCC(=O)N1CCN(C(=O)c2ccco2)CC1	.	.	.	.	.	.
COc1cc(/C=C/c2nc(C#N)c(NC(C)c3ccccc3)o2)cc(OC)c1OC (centres undefined)	.	.	.	.	/	/
CN(C)c1cc[n+](CC(=O)Nc2ccc(OC(F)F)cc2)cc1	?	.	/	50µM	.	.
CC(C)N(C(=O)Cn1cc(S(=O)(=O)CC(=O)NCc2ccc(F)cc2)c2ccccc21)C(C)C	.	.	.	.	.	.
CC(C)(C=O)C1=CC(=O)c2ccccc2C1=O	25.1µM	5.01µM	1.78µM	50.1µM	-52.0	2.12µM
COc1cc(C(=O)N/N=C/c2sc(=O)n(-c3ccccc3)c2Cl)cc(OC)c1OC	.	.	.	.	.	.
Cc1nc(CN(C)c2ncnc3cc(-c4ccc5c(c4)OCO5)ccc23)cs1	89.1µM	/	/	/	/	/
CCN(C(=O)Cn1ncc2c1-c1cc(C)ccc1OC2)c1cc(Cl)ccc1OC	.	.	.	.	/	/
COC(=O)C1=C(C)NC(C)=C(C(=O)OCC(C)C)C1c1ccccc1[N+](=O)[O-] (centres undefined)	20µM	15.8µM	11.2µM	/	?	18.9µM
COCC(=O)N1CCC2(CC1)CN(c1cccc(-c3ccccc3)c1)C2	/	/	.[12.7 µM]	/	/	/
CC1C(=O)N2CCCc3cc(NS(=O)(=O)c4ccccc4)cc1c32 (centres undefined)	.	.	?	.	.	.
CCC(Sc1nc2cc3c(cc2c(=O)n1CCCCCC(=O)NCc1ccc2c(c1)OCO2)OCO3)C(=O)NCCCOC (centres undefined)	.	.	.	.	/	/
Cc1ccc(C(=O)c2cn(CC(=O)Nc3ccc(C)cc3Cl)c3nc(C)ccc3c2=O)cc1	.	.	.	.	/	/
O=S(=O)(c1ccccc1)n1nc(-c2ccco2)nc1NCc1ccccc1	.	.	.	.	/	/
COc1cccc(Cn2c(=O)c3[nH]cnc3n(-c3ccccc3C)c2=O)c1	.	.	71µM	.	.	.
Cc1cc(C)c(NC(=O)CSc2nnc(-c3ccncc3)n2Cc2ccco2)c(Cl)c1	.	.	50µM	.	.	.
Cc1cc(/C=N/NC(N)=S)c(C)n1-c1cccc(Cl)c1	?	?	45µM	?	.	.
c1ccc(CNc2ccc(N3CCOCC3)cc2)cc1	45µM	?	/	/	/	/
SMILES	JMJD2A Tudor inh	HP1b chromo inh	G9a inh	BAZ2B block	PI5P4K alpha inh	PLK1 PBD block
COc1ccc(-c2csc(Nc3ccc(S(N)(=O)=O)cc3)n2)cc1	.	.	.[2.33 µM]	50µM	?	?
Cc1cccc(C(=O)Nc2scc(-c3ccc(Br)cc3)c2C(=O)O)c1	?	.	/	/	?	30µM
CC1=C(C(=O)N2CCN(c3cccc(Cl)c3)CC2)C2(CCCCC2)OC1=O	.	.	.	.	/	/
Cn1c(SCC(=O)NC2CC2)nnc1-c1ccccc1	.	.	.	.	.	.
S=c1[nH]nc(COc2ccccc2)n1/N=C/c1c(Cl)cccc1Cl	.	.	2µM	.	.	?
Cc1c(C(=O)N2CCN(S(=O)(=O)c3cc(F)ccc3F)CC2)oc2ccccc12	.	.	?	79µM	.	.
CCOCCn1ccc2c(OCC(=O)Nc3ccc(C(N)=O)cc3)cccc2c1=O	.	.	.	.	/	/
COc1ccc(OC)c(C(O)c2ncc(-c3ccc(C(F)(F)F)cc3)[nH]2)c1 (centres undefined)	/	/	/	/	.	.
O=C(CCS(=O)(=O)c1ccccc1Cl)NCc1ccc(F)cc1	.	.	50.1µM	.	.	?
CCOc1cccc(C(=O)Nc2ccc(N3CCN(S(C)(=O)=O)CC3)cc2)c1	.	.	.	.	.	.
Cc1ccc(NC(=O)Cc2nc(CCl)cs2)cc1	?	.	8.9µM	.	.	.
CC1(C)Cc2c(c(N3CCOCC3)nc3sc(C(=O)Nc4ccc(Cl)cc4)c(N)c23)CO1	.	.	10µM!	.	.	.
O=C(N/N=C/c1ccccn1)c1ccncc1	?	.	?	16µM	.	.
CN(C)C(=S)NC(=O)C(c1ccccc1)c1ccccc1	.	.	79µM	.	.	.
COC(=O)CSc1cc(C)nc(SC)n1	.	.	.	.	/	.
COc1ccc(C=O)cc1OC(=O)N1CCOCC1	.	.	.	.	.	.
COc1cccc(NC(=O)c2ccnc(N3CCC(C(=O)NCc4ccccc4OC)CC3)c2)c1	.	.	.	.	.	.
CCOC(=O)C1CCN(Cc2ccc(C(=O)OC)cc2)CC1	5.6µM	.	?	50µM	/	.
C/C(=N\Nc1ccccc1[N+](=O)[O-])c1ccccc1O	2.8µM	?	18µM	2.5µM	.	.
CC(=O)Nc1ccc(S(=O)(=O)N2CCC(C(=O)NC3CCCC3)CC2)cc1	.	.	.	.	.	.
CS(=O)(=O)c1nc(-c2ccccc2)cc(C(F)(F)F)n1	.	.	?	.	.	24µM
CCOC(=O)Cc1csc(NC(=O)c2cc(OC)cc(OC)c2)n1	79µM	.	.	.	.	.
COc1ccc(Cl)cc1NC(=O)C/C(C)=N/NC(=O)c1ccc(O)cc1	.	.	71µM	.	.	.
O=S(=O)(c1ccccc1)c1nc(-c2ccco2)oc1NCc1ccccc1	.	.	35µM	.	/	.
Cc1ccc2ncc3c(-c4ccccc4)nn(CC(=O)NC4CCCCC4)c3c2c1	.	.	.	.	/	/
O=C(NNS(=O)(=O)c1ccc(F)cc1)c1ccccc1	14µM	.	/	.	.	.
Cn1ncc(Cl)c1C(=O)N/N=C/c1ccccn1	?	.	.	22µM	.	.

Screens from PubChem BioAssay.
